The values below come from ChEMBL document CHEMBL1201862, “PubChem BioAssay data set” (2004).

Out of some 44,000 sequences screened, about 5,100 (12%) were called active. This is one part of a sample in which actives are shown more often than they occur. Cut-off read from the data, not from the text of the source: active = GI50 up to about 1.1 µM and inactive = higher. Entries with a potency or affinity are not part of this list.

The assay relates to MCF7.
Take “[Bis(aminomethyl)tetramethylenesilane]tetrachloropaltinum(IV), CHEMBL2146189”: the GI50 (as a rule, the concentration that inhibits growth by half) amounted to 1640 nM.

As for SENNOSIDES, CHEMBL2108559, the GI50 came out at 183 nM.

As to “[Bis(aminomethyl)dimethylsilane]tetrachloroplatinum(IV), CHEMBL2146190”, the GI50 was 2970 nM.

In the case of “[Bis(aminomethyl)pentamethylenesilane]tetrachloropaltinum(IV), CHEMBL2146204”, the GI50 was determined as 290 nM.

For the substance “[Bis(aminomethyl)pentamethylenesilane]dichloropaltinum(II), CHEMBL2146202”, the GI50 stood at 249 nM.

Turning to CISPLATIN, CHEMBL11359, the GI50 was determined as 3010 nM.

Regarding “[Bis(aminomethyl)tetramethylenesilane]dichloropaltinum(II), CHEMBL2146205”, growth was halved (GI50) at 2220 nM.
